Bioassay records from PubChem BioAssay.
An excerpt weighted towards active compounds, which were near 12% of everything screened.
G9a block: qHTS Assay for Inhibitors of Histone Lysine Methyltransferase G9a. AID 504332, 2011. 8.8% of 350,000 active. Histone-lysine N-methyltransferase EHMT2 (Homo sapiens), Q96KQ7. Potency, µM (titrated, usually from 102 µM), for inactives: top-dose activity, negative = inhibition, actives largely listed as inhibitors. G9a H3K9 monomethylation, AlphaScreen, 2 h; further: on the % scale 0 is the no-effect control and ±100 the full control effect; nearly all actives have a fitted effect of over 75% in size
Target sequence (Q96KQ7 913-1193 limits assumed): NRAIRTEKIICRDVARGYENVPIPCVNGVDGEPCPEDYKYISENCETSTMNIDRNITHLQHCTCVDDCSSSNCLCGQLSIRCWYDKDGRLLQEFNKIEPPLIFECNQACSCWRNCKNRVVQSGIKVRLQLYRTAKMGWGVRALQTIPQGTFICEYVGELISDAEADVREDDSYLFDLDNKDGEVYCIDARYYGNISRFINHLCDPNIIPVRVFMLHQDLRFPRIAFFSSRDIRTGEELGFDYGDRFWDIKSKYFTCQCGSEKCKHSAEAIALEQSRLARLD
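Compounds were preincubated with 20 nM G9a for 15 min, after which biotinylated H3K9 peptide (500 nM) and SAM (20 uM) started a 2 h room-temperature reaction. Monomethylated product was quantified by antibody-based AlphaScreen chemiluminescence.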
JMJD2A Tudor: qHTS Assay for Inhibitors of JMJD2A-Tudor Domain; Lysine-specific demethylase 4A (Homo sapiens), O75164; AlphaScreen JMJD2A-Tudor / H3K4me3 peptide binding; Potency, µM (titrated, usually from 114 µM), without a hit: at the top dose activity change, negative = inhibition, hits mostly inhibitors; 4.4% of 390,000 active; AID 504339, 2011; further: on the % scale 0 is the no-effect control and ±100 the full control effect; nearly all actives have a fitted effect of over 50% in size
HP1b chromo inh: HTS for Inhibitors of HP1-beta Chromodomain Interactions with Methylated Histone Tails | AlphaScreen HP1-beta / biotin-H3K9me3 peptide binding | AID 540317, 2011 | Potency, µM (series often up to 114 µM), without a hit: top-dose activity change, negative = inhibition, most hits filed as inhibitors | 0.56% of 390,000 active; further: nearly all actives have a fitted effect of over 70% in size
Target sequence (P83916 whole entry, looked up): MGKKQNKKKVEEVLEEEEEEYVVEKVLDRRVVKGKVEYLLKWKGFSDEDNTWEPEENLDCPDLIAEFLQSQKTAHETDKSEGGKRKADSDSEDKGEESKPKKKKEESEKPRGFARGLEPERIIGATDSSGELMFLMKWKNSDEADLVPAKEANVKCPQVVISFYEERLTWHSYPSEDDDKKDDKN
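Compound inhibition of the preformed complex between 50 nM HP1-beta and 50 nM biotinylated H3K9me3 peptide was read by AlphaScreen. Buffer was PBS pH 7.4 with 0.01% Tween-20. Incubations ran 30 min at room temperature, with 10 ug/mL donor/acceptor beads.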
Sfp PPTase inh: qHTS Assay for Inhibitors of Bacillus subtilis Sfp phosphopantetheinyl transferase (PPTase); 4'-phosphopantetheinyl transferase ffp (Bacillus subtilis), Q9F4F7; Potency, µM, without a hit: largest response in the series, negative = inhibition, actives largely listed as inhibitors; Biochemical Sfp PPTase activity, qHTS; 3.5% of 310,000 active;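 further: the enzyme is Sfp with the accession as filed and its product quenches rhodamine fluorescence; 0% = enzyme reaction without inhibitor and -100% = no enzyme wells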
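Sfp 15 nM + cpd, 15 min RT; start w/ rhodamine-CoA 5 uM, BHQ-2-YbbR 12.5 uM (final); 50 mM Hepes pH 7.6, 10 mM MgCl2, 0.01% NP-40, 0.01% BSA; read 525/598 nm at 0 and 30 min.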
PLK1 PBD block: qHTS for Inhibitors of PLK1-PDB (polo-like kinase 1 - polo-box domain): Primary Screen. Potency, µM, without a hit: max response, negative = inhibition, most hits filed as inhibitors. 2.8% of 360,000 active. Plk1 PBD binding of FITC phosphopeptide, fluorescence polarization; further: series mostly up to about 57 µM; on the % scale 0 is the no-effect control and ±100 the full control effect; nearly all actives have a fitted effect of over 65% in size
BAZ2B inh: qHTS Assay for Inhibitors of BAZ2B; Bromodomain adjacent to zinc finger domain protein 2B (Homo sapiens), Q9UIF8; Potency, µM (doses to about 114 µM), for the others: top-dose activity change, negative = inhibition, hits mostly inhibitors; AlphaScreen BAZ2B-H3K14Ac peptide displacement; 4.4% of 360,000 active; further: on the % scale 0 is the no-effect control and ±100 the full control effect; nearly all actives have a fitted effect of over 60% in size
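AlphaScreen displacement: compounds (up to 110uM) incubated 30 min at room temperature with a preformed 50 nM BAZ2B/50 nM biotinylated H3K14Ac peptide complex in PBS pH 7.4 with Tween-20. Donor and acceptor beads at 10 ug/mL final added, 20 min light-protected before reading.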
An asterisk follows results filed as active; ? = inconclusive; nt = no result given; ! = not confirmed by another sample; [ ] = another dose, or the depositor's remark. The call rests on the fitted dose curve; in most records, active means well fitted curve in the direction sought with a large enough effect; inconclusive means small, poorly fitted or top-dose-only effect, or another doubt; inactive means no such curve, though single readings can be large; an effect the other way counts as inactive or inconclusive. Potency means the concentration at half of the fitted maximal effect.

SMILES	G9a block	JMJD2A Tudor	HP1b chromo inh	Sfp PPTase inh	PLK1 PBD block	BAZ2B inh
COc1ccc(-c2nn3c(-c4cc(C)[nH]n4)nnc3s2)cc1	nt	-2%[57.1 µM]	22%[57 µM]	nt	nt	nt
Cc1ccc(-c2csc(N3CCN(CCCn4c(C(F)(F)F)nc5ccccc54)CC3)n2)cc1	45µM*	-34%	-4%	-2%	-12%	-38%
C/C(=N\Nc1ccc(Cl)c(C(=O)O)c1)c1cccc2ccccc12	10µM*	56µM*	79µM*	-10%	27µM*	?
COC(=O)C1=C(C)N(CC2CCCO2)C(=O)/C1=C\c1ccc(O)cc1 (stereo not given)	?	35µM*	?	-29%	-9%	?
O=C(O)/C=C/c1cnc[nH]1	13µM*!	-13%	36%	-17%	-10%	7%
CC(=O)C1=C(O)C(=O)N(Cc2cccnc2)C1c1ccccc1Cl (stereo not given)	-7%[59 µM]	-33%	25%	8%	1%	-8%
CCCn1cnc2c(N)c(C)c(C)cc21	1.8µM*	-21%	16%	7%	0%	3%
Cc1csc(SCC(=O)NC(=O)c2ccccc2)n1	-35%	-13%	2%	nt	5%	-1%
Cc1ccccc1N1CCN(Cc2ccc(Br)o2)CC1	10µM*	1µM*	?	-21%	?	56µM*
O=C(c1ccc(-c2cccc([N+](=O)[O-])c2)o1)N1CCN(c2ccc([N+](=O)[O-])cc2)CC1	?	-13%	1%	nt	-1%	4%
Cc1cc(N=Cc2c(O)n(-c3ccc4c(c3)OCO4)c(=O)c3ccccc23)ccn1	2%[59 µM]	-24%	19%	?	18%	-2%
CC(C)[C@@H]1Cc2[nH]c(=O)[nH]c(=O)c2[C@H](c2ccc(F)cc2)O1	nt	nt	nt	nt	0%	nt
Cc1ccc(N2CC(C(=O)Nc3nnc(SCc4ccccn4)s3)CC2=O)cc1 (stereo not given)	45µM*	-13%	30%	18%	-6%	-4%
Cc1ccc(S(=O)(=O)N2CCOCC2)cc1-c1n[nH]c(=S)n1-c1ccccc1	-8%[12.7 µM]	6.3µM*	37%	nt	-6%	10%
Cc1ccc(CNC(=O)c2cc(S(=O)(=O)N3CCCCC3)cn2C)cc1	-19%[59 µM]	-23%	-4%[57 µM]	nt	nt	-6%
CC(C)(C)OC(=O)N1CCC(c2c(C(=O)NCc3cccs3)cnn2-c2ccc(F)cc2F)CC1	-1%[59 µM]	-18%	22%	nt	nt	2%[57.1 µM]
COC(=O)/C=C1\S/C(=N/N=C/c2ccccc2)NC1=O	?	-21%	13%	2%	-16%	0%
COc1cc2c(cc1CC=C(C)C)C(=O)C[C@@H](c1ccc(O)cc1)O2	nt	nt	nt	-5%	nt	nt
CN(CCc1ccccn1)c1ccc([N+](=O)[O-])cn1	-3%[59 µM]	-6%	11%	3%	3%	-9%
Cc1cccc(N2CC(C(=O)Nc3nnc(SCCC4OCCO4)s3)CC2=O)c1 (stereo not given)	22µM*	?	-8%	-25%	?	-25%
c1ccc(-c2n[nH]c(-c3ccccn3)n2)cc1	?	?	37%	12%	1%	8.9µM*
CCOc1ccc(Cl)cc1/C=C1/C(=O)ON=C1C	?	-6%	14%	50µM*	?	?
OC1(c2ccccc2)CNCCc2ccccc21 (stereo not given)	13%	1%	42%	-11%	3%	11%
CCn1nc(C)cc1-c1n[nH]c(=S)n1N	2.8µM*	8.9µM*	?	45µM*	-3%	?
CCc1nnc(NS(=O)(=O)c2ccc(NC(=O)/C=C/c3ccc(F)cc3)cc2)s1	56µM*	-10%	6%	24%	-15%	-30%
SMILES	G9a block	JMJD2A Tudor	HP1b chromo inh	Sfp PPTase inh	PLK1 PBD block	BAZ2B inh
S=C(NCc1ccccc1)NCc1cccc(Cl)c1	42%	4%	35%	14%	0%	3%
CCN=c1scc(-c2ccccc2)n1/N=C/c1ccccn1	?	28µM*	?	-22%	-10%	14µM*
CC(C)C(NC(=O)OCc1ccccc1)C(=O)OCC(=O)NCc1ccco1 (stereo not given)	-21%[59 µM]	56µM*	-16%	56µM*	-15%	50µM*
CN(CCC1CCOCC1)C(=O)C1CCC(=O)N(CCc2ccccc2)C1 (stereo not given)	0%	-19%	27%	10%	-8%	-10%
Cc1cccc(NC(=O)COC(=O)CN2C(=O)c3ccccc3C2=O)c1C	nt	nt	nt	nt	-1%	nt
CCOC(=O)c1c(CN(C)C)n(C)c2c(O)c(N=NC(N)=O)c3ccc(Br)cc3c12	-12%	35µM*	18%	7%	21µM*	-2%
Cc1c(CCO)c(=O)n(-c2ccccc2)n1S(=O)(=O)c1ccc(Cl)cc1	25µM*	?	22%	-7%	?	?
Cc1ccccc1CC(=O)Nc1ccc2c(C)cc(=O)oc2c1	nt	-24%	18%	13%	-8%	-16%
Cc1cc(C)c(C)c(S(=O)(=O)N2CCC(C(=O)OCC(=O)N3c4ccccc4NC(=O)C3(C)C)CC2)c1C	14%[12.7 µM]	?	-10%	-4%	-3%	50µM*
COc1ccc(CC2(CO)CCN(Cc3cccnc3)CC2)cc1	35µM*	11%[57.1 µM]	46%	8.9µM*	-3%	-16%
O=C(O)Cc1ccc(NC(=O)c2ccc3c(c2)C(=O)N(Cc2ccco2)C3=O)cc1	?	35µM*	-29%	6%	?	-12%
Cc1c(Cl)cccc1NC(CC(=O)c1ccccc1)C(=O)OCC(=O)c1cccs1 (stereo not given)	35µM*	-8%	34%	8.9µM*	-6%	7%
CC1=NC(C)(C)CC2CCC(O)C12 (stereo not given)	nt	1%	25%	nt	-2%	nt
O=C(O)C1(C(=O)O)CCC1.[NH2-].[NH2-].[Pt+2]	nt	nt	nt	6.3µM*	nt	nt
COCCn1c(N/N=C(C)/C=C/c2ccccc2)nc2c1c(=O)[nH]c(=O)n2C	nt	nt	nt	40µM*	nt	-13%
Cc1cc2c(N)cccc2nn1	2.8µM*	-25%	5%	2µM*	-22%	79µM*
COc1ccc(-c2nnc(SCC(=O)NCCc3ccc(OC)c(OC)c3)nc2-c2ccc(OC)cc2)cc1	8.9µM*	?	6%	nt	nt	?
COc1cc(NC(=O)CCS(=O)(=O)c2ccc3c(c2)CC(=O)N3C)cc(OC)c1OC	-5%[59 µM]	5%	21%	nt	nt	0%
